From PubChem BioAssay AID1851 (National Center for Advancing Translational Sciences (NCATS), 2009)
Several values for one entry are separate records, joined by “and”; a condition that tells them apart may be missing. Equal entries are not always repeated. Among all 16,000 compounds or so, about 4,000 (25%) were called active. Another 26% or so got no clear call; they are omitted. Calls come from the whole dose curve; as a rule, active = well fitted curve in the direction sought with a large enough effect; inconclusive = small, poorly fitted or top-dose-only effect, or effect the other way; inactive = no such curve, though single readings can be large or run the other way. Only a sample is shown.
% is set by controls: 0 for no effect and ±100 for the full control effect.

Each molecule was assayed against Cytochrome P450 2C9 (Homo sapiens) (UniProt P11712) (assay: Cytochrome panel assay with activity outcomes). Settings: recombinant CYP, pro-luciferin dealkylation, luminescence, p450-cyp2c9; series mostly up to 57.1 µM; activity, negative = inhibition: at the top concentration.
Chain of Cytochrome P450 2C9 (Homo sapiens) (P11712 whole entry, looked up): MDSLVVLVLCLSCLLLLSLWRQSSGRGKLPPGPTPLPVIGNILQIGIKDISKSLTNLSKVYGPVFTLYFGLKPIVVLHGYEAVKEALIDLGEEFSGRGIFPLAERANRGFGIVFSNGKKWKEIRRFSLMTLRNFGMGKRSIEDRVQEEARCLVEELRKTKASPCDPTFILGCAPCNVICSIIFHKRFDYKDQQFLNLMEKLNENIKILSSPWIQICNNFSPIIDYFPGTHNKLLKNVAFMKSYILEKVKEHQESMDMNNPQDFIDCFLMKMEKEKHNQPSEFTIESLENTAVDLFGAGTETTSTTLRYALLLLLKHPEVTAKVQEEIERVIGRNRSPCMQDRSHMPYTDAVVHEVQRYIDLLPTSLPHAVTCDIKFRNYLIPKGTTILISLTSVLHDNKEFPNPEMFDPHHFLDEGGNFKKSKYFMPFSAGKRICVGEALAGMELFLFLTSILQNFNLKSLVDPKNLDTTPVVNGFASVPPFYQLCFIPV
With `COC(=O)[C@@]1(Cc2ccc(F)cc2)[C@H]2c3cc(C(=O)N(C)C)n(Cc4c(CO)[nH]cc(C)c4=O)c3C[C@H]2CN1C(=O)c1ccccc1` the AC50 was 10 µM (active).
In the case of `Cn1c(=O)[nH]c(=O)c2c1nc(CN(Cc1ccccc1)Cc1ccccc1)n2CCN1CCOCC1`, the AC50 is reported as 15.8 µM (active).
`CC(=O)NCCNc1cc(-c2ccccc2CN(C)C)ncn1` was tested, and the “activity, negative = inhibition” value was 10% [at 2.29 µM] (inactive).
For `O=C1C[C@@H](O)[C@@H](O)[C@H]2[C@@H]3C(=O)N(C[C@@H]4CCCO4)C(=O)[C@@H]3CC[C@H]12`, the activity, negative = inhibition was 21.7% [at 11.4 µM] (inactive) and 13.9% [at 11.4 µM] (inactive).
In the case of `Cc1ccc(OCc2ccc(C(=O)Nc3nccs3)o2)cc1C`, the AC50 is reported as 10 µM (active).
With `Nc1nc(Nc2ccccc2)nc2c1ncn2[C@@H]1O[C@@H](CO)[C@H](O)[C@H]1O` the AC50 was 0.794 µM (active).
In the case of `Cn1c(OCc2ccc3c(c2)OCO3)nc2c1c(=O)n(Cc1ccc(Cl)c(Cl)c1)c(=O)n2C`, the AC50 is reported as 2.51 µM (active).
With `NC(N)=N/N=C(\c1ccc(Cl)cc1)C1CC1` the activity, negative = inhibition was -1.67% [at 11.4 µM] (inactive).
With `O=C(SCc1cccc2ccccc12)c1ccc(Cl)cc1` the activity, negative = inhibition was -1.66% [at 11.4 µM] (inactive).
`Cc1ccccc1-c1ccc2ncnc(N3CCNCC3)c2c1` was tested, and the activity, negative = inhibition was 4.82% [at 2.29 µM] (inactive).
With `CN(C)C(=O)c1ccc(-c2nc(NCc3cccs3)c3ccccc3n2)cc1` the activity, negative = inhibition was -26.2% [at 2.29 µM] (inactive).
`COC(=O)c1nn(-c2ccc(OC)cc2)c(=O)cc1Oc1cccc(Cl)c1` was tested, and the “activity, negative = inhibition” value was -7.52% (inactive).
In the case of `COc1cccc(NC(=O)CSc2nnc(CN3CCOCC3)n2C)c1`, the “activity, negative = inhibition” value is reported as -27.8% (inactive).
In the case of `N#CC1=C(N)OC2=C(C(=O)CCC2)C12CCC1(CC2)OCCO1`, the “activity, negative = inhibition” value is reported as -53.9% (inactive).
With `Cc1ccc(C(=O)C(OC(=O)CNS(=O)(=O)c2ccccc2)c2ccccc2)cc1` (configuration not stated) the AC50 was 7.08 µM (active).
In the case of `CCCOc1ccc(C(=O)NNC(=S)NC(=O)c2cc(-c3ccccc3)nc3ccccc23)cc1`, the AC50 is reported as 2.51 µM (active).
For `CCN(Cc1ccccc1)Cc1cccc([N+](=O)[O-])c1`, the AC50 was 10 µM (active).
With `COc1ccc(N(CC(=O)NN=C2CCCC2)S(=O)(=O)c2ccccc2)cc1` the AC50 was 10 µM (active).
For `O=[N+]([O-])c1ccc2c(c1)Cc1cc(N=Cc3ccc4c(c3)OCO4)ccc1-2`, the activity, negative = inhibition was -3.27% [at 11.4 µM] (inactive).
`C[C@@H](c1ccccc1)N1C(=O)[C@H]2[C@H]3[C@H](O)[C@H](O)C/C(=N/OC[C@@H](O)COCc4ccco4)[C@@H]3CC[C@@H]2C1=O` was tested, and the activity, negative = inhibition was 2.8% [at 11.4 µM] (inactive).
In the case of `COc1ccc2[nH]cc(CCNc3ncnc4ccc(-c5ccccc5OC)cc34)c2c1`, the AC50 is reported as 0.251 µM (active).
For `CO[C@@H]1COC(=O)CCC[C@@H](C)[C@H](OC)COC(=O)CCC[C@H]1C`, the activity, negative = inhibition was -7% [at 11.4 µM] (inactive).
`CCc1cc(C(c2ccccc2OC)N2CCOCC2)c(NC(=O)c2ccccc2)s1` (configuration not stated) was tested, and the AC50 was 1.58 µM (active).
`c1ccc2c(c1)ncn2-c1ccc(-c2ccnc(-c3ccncc3)n2)cc1` was tested, and the AC50 was 0.224 µM (active).
In the case of `N#CCCn1c(=O)c(-c2ccc(F)cc2)nc2cnc(N3CCOCC3)nc21`, the “activity, negative = inhibition” value is reported as 17.5% (inactive).
For `CCCCN(C)CCCNC(=O)CCn1nc(-c2ccccc2)ccc1=O`, the “activity, negative = inhibition” value was -20.5% (inactive).
In the case of `COCCNc1ccnc(-c2ccccc2C)n1`, the “activity, negative = inhibition” value is reported as -5% [at 2.29 µM] (inactive).
With `CC(Sc1nc(NCc2ccccc2)nc(N(C)C)n1)C(=O)Nc1ccccc1` (configuration not stated) the AC50 was 0.562 µM (active).
With `COc1cccc(-c2nc(NCCNC(C)=O)c3ccccc3n2)c1` the “activity, negative = inhibition” value was 22.4% [at 2.29 µM] (inactive).
In the case of `COc1ccc2[nH]cc(CCNc3ccnc(-c4ccc(C(=O)N(C)C)cc4)n3)c2c1`, the activity, negative = inhibition is reported as -14% [at 2.29 µM] (inactive).
With `O=C1[C@H]2[C@H]3[C@H](O)[C@H](O)C/C(=N/OCc4ccccc4)[C@H]3CC[C@@H]2C(=O)N1C[C@@H]1CCCO1` the activity, negative = inhibition was -4.81% [at 11.4 µM] (inactive).
`Cc1noc(C)c1-c1cc(NC2CC2)ncn1` was tested, and the activity, negative = inhibition was -1.99% [at 2.29 µM] (inactive).
`CN(C)c1ncc2nc(-c3ccccc3)c(=O)n(Cc3ccc(F)cc3)c2n1` was tested, and the “activity, negative = inhibition” value was -9.82% (inactive).
With `N#C/C(=C\c1ccc(Oc2ccc(C(F)(F)F)cc2[N+](=O)[O-])cc1)c1nc2ccccc2[nH]1` the AC50 was 3.98 µM (active).
For `OC[C@@H]1O[C@@H](n2cnc3c(NC4CCCCC4)ncnc32)[C@@H](O)[C@H]1O`, the AC50 was “inactive”.
For `Cc1cnc(CNc2ncncc2-c2ccccc2Cl)cn1`, the activity, negative = inhibition was 28.2% [at 2.29 µM] (inactive).
`Cc1nc2ccccc2nc1-c1ccc(N=[N+]([O-])c2ccc(-c3nc4ccccc4nc3C)cc2)cc1` was tested, and the activity, negative = inhibition was -2.63% [at 11.4 µM] (inactive).
`O=C(Nc1ccccc1)N1CC[C@@]2(CCCN(C(=O)c3cnccn3)C2)C1` was tested, and the “activity, negative = inhibition” value was 1.31% (inactive).
With `COc1ccc(-n2c(=O)c(CCc3ccccc3)nc3cnc(N4CCN(C)CC4)nc32)cc1` the “activity, negative = inhibition” value was -23.4% (inactive).
`Fc1ccc(NC(=S)NCCc2ccccc2)c(F)c1F` was tested, and the AC50 was 5.01 µM (active).
With `c1cncc(CNc2ncnc3ccc(-c4ccoc4)cc23)c1` the activity, negative = inhibition was 0.357% [at 2.29 µM] (inactive).
`CCCC[C@@H]1C[C@H]1C(NC(=O)c1ccco1)c1ccccc1` (some centres not stated) was tested, and the AC50 was 15.8 µM (active).
With `Cn1c(CNS(=O)(=O)c2ccc(Cl)cc2)n[nH]c1=S` the “activity, negative = inhibition” value was -14.4% (inactive).
`COc1ccccc1-c1cc(NCc2cnc(C)cn2)ncn1` was tested, and the activity, negative = inhibition was 9.42% [at 2.29 µM] (inactive).
With `COc1ccccc1N1CCN(C[C@@H](O)COc2cccc3ccccc23)CC1` the activity, negative = inhibition was 18.2% [at 25.6 µM] (inactive).
`Cn1c[n+](C)cc1/C=N/O` was tested, and the “activity, negative = inhibition” value was 6.26% (inactive).
With `CC(C)CCNC(=O)C12CN(Cc3ccccc3)CC1C(c1cccc([N+](=O)[O-])c1)=NO2` (configuration not stated) the AC50 was 5.62 µM (active).
With `C[N+]1(C)CCc2cc(O)c(O)cc2[C@H]1Cc1ccc(O)c(O)c1` the activity, negative = inhibition was 6.54% [at 11.4 µM] (inactive).
With `CC1(C)S[C@@H]2[C@H](NC(=O)[C@@H](N)c3ccc(O)cc3)C(=O)N2[C@H]1C(=O)O` the activity, negative = inhibition was 17% [at 25.6 µM] (inactive).
For `O=C(c1cccc(F)c1)N1CCC2(CCCN(Cc3ccccc3)C2)CC1`, the “activity, negative = inhibition” value was 12.2% (inactive).
In the case of `CCCc1ccc(-c2cc(C(=O)NN3CCOCC3)c3ccccc3n2)cc1`, the AC50 is reported as 2.51 µM (active).
`CC(=O)NCCNc1nc(-c2cccc(NS(C)(=O)=O)c2)nc2ccccc12` was tested, and the activity, negative = inhibition was -9.35% [at 2.29 µM] (inactive).
